tim23-1 inh – growth inhibitors of tim23-1 mutant yeast, primary screen, luminescence, uHTS; S. cerevisiae tim23-1 growth, BacTiter-Glo luminescence, 24 h; inhibition, % at 20 µM; actives 1.3% (n = 330,000); AID 463212, 2010;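 active means growth inhibition of the mutant yeast at or above 50%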;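 further: temperature-sensitive mutant grown at 25 °C; plate controls were DMSO-treated mutant yeast for no effect and medium wells lacking yeast for full effect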
NLRP3 yeast inh – NALP3 inflammasome inhibitors in reconstituted yeast, primary screen, luminescence, uHTS; Yeast reconstituted NLRP3/ASC/caspase-1, beta-gal luminescence, 24 h; inhibition, % at 10 µM; actives 0.39% (n = 330,000);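 active means inhibition of 50% or more; inactive means inhibition below 50%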;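 further: plate controls were induced DMSO wells for no effect and uninduced yeast grown without galactose for full effect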
tim10-1 inh – growth inhibitors of tim10-1 mutant yeast, primary screen, luminescence, uHTS; S. cerevisiae tim10-1 ts strain growth, BacTiter-Glo, 24 h; inhibition, % at 20 µM; actives 2.2% (n = 330,000); AID 463190, 2010;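 active means inhibition of at least 40%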;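 further: mutant grown at 25 °C; 0% = DMSO wells with yeast and 100% = wells holding no yeast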
NALP1 inh – NALP1 inflammasome inhibitors in reconstituted yeast, colorimetric, S. cerevisiae, triplicate retest; S. cerevisiae NALP1/ASC/caspase-1 growth, X-gal OD620, 72 h; inhibition, % at 10 µM; actives 0.61% (n = 280,000); in the data active means inhibition mostly above about 24%, no sharp cut-off; inactive means mostly below about 32%
TIM10 inh – growth inhibitors of isogenic TIM10 control yeast, primary screen, counter-screen for tim10-1 yeast inhibitor project, luminescence, uHTS; inhibition, % at 10 µM; actives 1.4% (n = 330,000); S. cerevisiae TIM10 strain growth, BacTiter-Glo luminescence, 24 h;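 active means inhibition of 40% or more at the single tested concentration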;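 further: wild-type TIM10 isogenic control strain grown at permissive 25 °C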
NALP3 confirm – NALP3 inhibitors retested in yeast, confirmation, luminescence, single concentration; yeast expressing human NALP3; actives 81% (n = 1,300); shares compounds with NLRP3 yeast inh; inhibition, % at 10 µM; AID 435006, 2010; in the data active means inhibition above about 48%
Casp1 ASC ctr – CASP1-PYCARD signaling inhibition in yeast, confirmatory test, counterassay for NLRP3 inhibitor program, one-dose; shares compounds with NLRP3 yeast inh; yeast expressing Caspase-1-ASC, luminescence counter screen; inhibition, % at 10 µM; actives 66% (n = 1,000); AID 488784, 2010
NALP3 yeast rt – NALP3 inhibitors in yeast, repeat test, confirmation, luminescence, single concentration, retest; yeast expressing human NALP3, luminescence read-out; inhibition, % at 10 µM; shares compounds with NLRP3 yeast inh; actives 53% (n = 1,000)
Numbers without * were called inactive; nt = no result shown. A selection: hits, their analogues and other compounds. The true share with any hit is near 4%. Unless noted, no stated cut-off is given here; in the data, active means inhibition above about 50%; inactive means the rest.

SMILES	tim23-1 inh	NLRP3 yeast inh	tim10-1 inh	NALP1 inh	TIM10 inh	NALP3 confirm	Casp1 ASC ctr	NALP3 yeast rt
COc1ccc2cc1Oc1ccc(cc1)C[C@H]1c3c(cc(OC)c4c3Oc3c(ccc5c3[C@H](C2)N(C)CC5)O4)CCN1C	-43	69*	-37	nt	-13	53*	57*	69*
Clc1ccc(/C=C/c2nc3ccccc3[nH]2)cc1	46	54*	7	-8	37	77*	54*	71*
Cc1csc(=Nc2cccnc2)n1CC1CCCCC1	39	-107	22	-4	37	-3	nt	nt
CCN1CCN(c2ccc(Cl)cc2NC(=O)c2ccc(-n3nc(C)cc3C)cc2)CC1	16	51*	9	nt	1	44	39	32
COc1ccccc1CNC(=O)COc1cccnc1[N+](=O)[O-]	0	22	-7	6	14	nt	nt	nt
Cc1ccccc1N1CCN(Cc2c[nH]c3ccccc23)CC1	12	26	33	13	2	nt	nt	nt
Cc1sc2nc(C(C)Sc3n[nH]c(N)n3)[nH]c(=O)c2c1C (centres undefined)	2	7	10	-11	4	nt	nt	nt
O=[N+]([O-])c1ccc(S(=O)(=O)NCCS(=O)(=O)N2CCN(c3ccccc3)CC2)cc1	4	15	2	4	-9	nt	nt	nt
Cc1nn(-c2cc(Cl)ccc2Cl)c(C)c1C(=O)O	-2	5	5	3	5	nt	nt	nt
CCCCN(CC)c1nc(N)c(C#N)c(CC#N)c1C#N	-3	8	21	26	17	nt	nt	nt
CCOC(=O)CCSc1nc2c(c(C(F)(F)F)c1C#N)CCC2	10	60*	6	13	-16	47*	64*	59*
COc1cccc2oc3cc(C#CC4(O)CCCCC4)ccc3c(=O)c12	9	57*	33	-46	0	60*	62*	48
COc1cccc(-n2nnc3c(=O)n(CC(=O)Nc4cc(C)on4)cnc32)c1	-3	-1	5	-1	9	nt	nt	nt
COc1ccc(C(=O)NC(=S)NC(C)C)cc1Br	40	15	-4	-4	18	nt	nt	nt
O=C(Nc1nc2ccc([N+](=O)[O-])cc2s1)c1ccco1	17	33	12	-8	0	nt	nt	nt
CC1CCCN(C(=O)C2CCN(S(=O)(=O)c3ccccc3)CC2)C1 (centres undefined)	-1	3	3	nt	-6	nt	nt	nt
Cc1ccc(NC(=S)Nc2ccc3cn[nH]c3c2)cc1C	7	27	26	24	18	nt	nt	nt
CCC1CCCCN1C(=O)COc1ccc(S(=O)(=O)N2CCOCC2)cc1Cl (centres undefined)	4	6	7	nt	9	nt	nt	nt
COc1ccc(C(=O)NNC(=S)NC(=O)c2cccs2)cc1	28	56*	4	-12	3	71*	27	44
O=C(Cn1nnc(-c2ccc(Cl)cc2)n1)NCC1CCCCC1	-13	10	3	23	-23	nt	nt	nt
Clc1ccccc1N=C1NN=C(c2cccs2)CS1	38	52*	27	12	19	71*	59*	50
Cn1cccc1-c1nc2ccccc2n1Cc1ccccc1	20	-108	39	-8	30	-15	nt	nt
CC1(C)CC(c2nc(-c3ccc([N+](=O)[O-])cc3)cs2)CCO1 (centres undefined)	8	-107	32	-3	28	-16	nt	nt
CC(C)(C)c1ccc(C(=O)Nc2cccc(-n3cnnn3)c2)cc1	45	52*	28	18	21	65*	58*	27
CCOc1ccc(C(=O)Nc2cc(-c3nc4ccccc4[nH]3)ccc2Cl)cc1[N+](=O)[O-]	13	78*	27	56*	12	6	nt	nt
SMILES	tim23-1 inh	NLRP3 yeast inh	tim10-1 inh	NALP1 inh	TIM10 inh	NALP3 confirm	Casp1 ASC ctr	NALP3 yeast rt
Cc1ccccc1C(=O)O/N=C/c1c(N2CCOCC2)n(C)c2ccccc12	35	66*	-1	-3	18	83*	92*	79*
Cc1ccccc1C(=O)N/N=C1\SCC(=O)N1Cc1ccco1	18	-10	12	-20	13	nt	nt	nt
Cc1cc(OCc2nc3ccccc3s2)ccc1N	23	55*	16	-1	22	42	nt	nt
O=C(COC(=O)Cc1cccs1)NCC(=O)Nc1ccc(F)cc1	2	1	-4	nt	5	nt	nt	nt
Fc1cccc(/C=N/Nc2nncc3ccccc23)c1	18	57*	10	12	18	63*	44	38
CCCCN1C(=O)/C(=C/C=C2\SCCN2C)SC1=S	33	58*	21	4	9	48	64*	65*
O=C(CSc1ccc2ccccc2n1)N/N=C/c1ccc(O)cc1	20	12	1	8	7	nt	nt	nt
Clc1ccc(-c2nnn(Cc3nc4ccccc4s3)n2)cc1	8	34	25	24	1	nt	nt	nt
COc1ccc2cc(CCNC(=O)c3cc4ccccc4o3)c(=O)[nH]c2c1	-35	21	-32	-4	12	nt	nt	nt
C=C1CCN([C@H](C(=O)O)C(C)C)S(=O)(=O)c2ccccc21	2	13	-2	nt	11	nt	nt	nt
O=C([C@@H]1Cc2ccccc2CN1)N1CCN(Cc2ccccc2)CC1	-7	26	-1	9	3	nt	nt	nt
c1ccc(OCc2nnnn2-c2ccccc2)cc1	13	-105	27	-25	-11	-66	-20	-36
Cc1ccc(CNc2ccc(N3C(=O)CCCC3=O)cc2[N+](=O)[O-])cc1	0	-1	4	17	-17	nt	nt	nt
O=S(=O)(c1ccc(Cl)s1)N1CCN(CCc2ccccc2)CC1	37	60*	33	18	13	76*	63*	53*
O=C(Cc1cccs1)N/N=C/C=C\c1ccco1	20	11	3	-3	6	nt	nt	nt
CCCN(CC(=O)Nc1ccccc1OC)C(=O)c1ccc2c(c1)NC(=O)C(C)S2 (centres undefined)	7	22	-6	nt	1	nt	nt	nt
COc1ccccc1NC(=O)COc1cccnc1[N+](=O)[O-]	5	51*	14	nt	9	67*	75*	62*
